Assay outcomes: PubChem BioAssay, National Center for Advancing Translational Sciences (NCATS)
ALOX12 inhib = blocks human 12-lipoxygenase activity; P18054; purified 12-hLO, xylenol orange hydroperoxide absorbance; Potency, µM (titrated, usually from 57.1 µM), without a hit: at the top dose activity change, negative = inhibition, most hits filed as inhibitors; 150,000 tested, 0.12% active; AID 1452; note: potency is the fitted concentration of half-maximal effect; nearly all actives have a fitted effect of over 55% in size
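Lipoxygenase turnover measured by absorbance at 573 and 405 nm after Fe-XO development. Human 12hLO 150 nM, arachidonate 40 uM, pH 7.0 Hepes buffer with detergent; 15 min compound preincubation, 30 min reaction.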
HPGD block = inhibitors of human 15-hydroxyprostaglandin dehydrogenase (HPGD); P15428; purified HPGD, NADH fluorescence kinetic, PGE2 substrate; Potency, µM, for the others: top-dose activity change, negative = inhibition, most hits filed as inhibitors; 150,000 tested, 4.3% active; active = well fitted inhibition curve with a large enough effect, not every such curve was filed as active; inconclusive = small, poorly fitted or top-dose-only effect, or another doubt; inactive = no such curve, though single readings can be large or run the other way; note: potency is the fitted concentration of half-maximal effect
Target sequence (P15428 whole entry, looked up): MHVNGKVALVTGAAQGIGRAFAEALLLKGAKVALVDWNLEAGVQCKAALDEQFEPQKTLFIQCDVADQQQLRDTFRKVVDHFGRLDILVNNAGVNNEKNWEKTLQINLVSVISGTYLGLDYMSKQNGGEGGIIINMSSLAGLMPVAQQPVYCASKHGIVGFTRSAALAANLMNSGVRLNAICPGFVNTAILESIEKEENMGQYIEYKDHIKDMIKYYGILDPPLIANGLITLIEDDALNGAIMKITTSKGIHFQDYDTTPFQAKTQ
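20 nM HPGD preincubated 15 min at room temperature with compound in 50 mM Tris-HCl pH 8, 0.01% Tween 20. Started with 1 mM NAD+ and 30 uM prostaglandin E2; NADH fluorescence (360/450 nm) read 5 times over 30-s intervals, last minus first.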
GLA inh pH 4.5 = blocks human alpha-galactosidase A at pH 4.5; P06280; AID 1467; activity change, negative = inhibition, % at 105 µM; purified enzyme, 4-MU-alpha-Gal fluorescence, pH 4.5; 230,000 tested, under 10 active;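 note: 0% = full activity with enzyme and -100% = basal without enzyme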
ALDH1A1 inh = inhibitors of human aldehyde dehydrogenase 1A1 | P00352 | Purified ALDH1A1, NADH fluorescence, propionaldehyde substrate | Potency, µM (doses to about 75.3 µM), for inactives: at the highest dose activity, negative = inhibition, most hits filed as inhibitors | 220,000 tested, 7.3% active | AID 1030; active = well fitted inhibition curve with a large enough effect, not every such curve was filed as active; inconclusive = small, poorly fitted or top-dose-only effect, or another doubt; inactive = no such curve, though single readings can be large or run the other way;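 note: potency is the fitted concentration of half-maximal effect; plate controls were no enzyme wells and a reference inhibitor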
PNC assembly inh = blocks assembly of the perinucleolar compartment. PC3M PTB-GFP, PNC prevalence imaging, 16 h; stronger effect = lower value. activity change (PNC), negative = inhibition, % at 10 µM. 140,000 tested, 3.1% active;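 active = readout at or below -70, meaning at least 70% loss of cells showing the perinucleolar compartment, a nuclear body marking cancer cells; inconclusive = readout between -30 and a set limit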;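 note: plate controls were DMSO wells for no effect and camptothecin positive control wells for full effect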
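Read-out is percentage of cells bearing a perinucleolar compartment, from automated 20x imaging of fixed, Hoechst-stained PC3M PTB-GFP cells. Cells were seeded 4 h, then exposed 16 h to compound (23 nl of library stock) in duplicate plates.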
aGal spleen mod = inhibitors or activators of human alpha-galactosidase in spleen homogenate; P06280; 240,000 tested, 0.008% active; Potency, µM (highest dose often 80 µM), for inactives: at the top dose activity change, negative = inhibition, most hits filed as inhibitors; human spleen homogenate, 4MU-alpha-Gal fluorescence, 40 min;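 note: potency is the fitted concentration of half-maximal effect; 0% = enzyme with vehicle and -100% = no enzyme basal signal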
Target sequence (P06280 32-429 limits assumed): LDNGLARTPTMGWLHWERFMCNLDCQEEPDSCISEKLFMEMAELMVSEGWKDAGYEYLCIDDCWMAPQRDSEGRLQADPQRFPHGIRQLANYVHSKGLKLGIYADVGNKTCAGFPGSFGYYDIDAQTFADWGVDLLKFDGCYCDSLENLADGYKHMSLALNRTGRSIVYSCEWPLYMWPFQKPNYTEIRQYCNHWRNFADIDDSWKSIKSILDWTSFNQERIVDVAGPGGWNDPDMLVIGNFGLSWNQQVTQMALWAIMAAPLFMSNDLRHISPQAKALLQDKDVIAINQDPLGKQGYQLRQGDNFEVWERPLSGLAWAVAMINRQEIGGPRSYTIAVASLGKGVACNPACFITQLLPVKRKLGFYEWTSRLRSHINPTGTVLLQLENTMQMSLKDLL
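Inhibition or activation of alpha-galactosidase in human spleen homogenate is scored by 4-MU fluorescence after 40 min at 37C, pH 5.0, with 1 mM substrate. AC50s come from concentration-response fitted to the Hill equation.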
The depositor's hits bear a star; ? = inconclusive; · = not tested or not shown; [ ] = remark or other dose. Compounds with a hit are over-represented: about 10% of the library has one in this group of screens. Unless noted, calls come from the whole dose curve; as a rule, active = well fitted curve in the direction sought with a large enough effect; inconclusive = small, poorly fitted or top-dose-only effect, or another doubt; inactive = no such curve, though single readings can be large; an effect the other way counts as inactive or inconclusive. Unless noted, % is set by controls: 0 for no effect and ±100 for the full control effect.

SMILES	ALOX12 inhib	HPGD block	GLA inh pH 4.5	ALDH1A1 inh	PNC assembly inh	aGal spleen mod
Cc1cccc(C(=O)NNC(=O)c2cccc(C)c2)c1	5%	-1%	-4	1%	2	8%
CC1=C(C(=O)OC2CCCCCC2)C(c2ccc(C)o2)C2=C(CCCC2=O)N1 (centres undefined)	-12%	?	3	?	10	15%
Cc1nc(NC(C)(C)CO)c([N+](=O)[O-])cc1[N+](=O)[O-]	-1%	-5%	-5	3%	-119*	0%
Cc1nc2cnc(N3CCN(C)CC3)nc2n(C2CC2)c1=O	·	·	·	?	·	3%
COc1cccc([C@@H]2Oc3ccc(OC)cc3C[C@H]2OC(=O)N[C@H](C)C2CCCCC2)c1	·	-8%	-3	0%	·	-4%
COc1ccccc1C(=O)OCCN1CCOCC1	2%	-4%	9	17%	?	5%
CCOC(=O)c1ccc(Nc2sc(C(=O)c3cccc([N+](=O)[O-])c3)c(N)c2C#N)cc1	·	·	?	4%	·	-3%
COc1ccc2c(c1)C(=O)N(c1ccccc1)C(=O)C2	-4%	?	4	?	19	4%
CC1CCC2C(=O)N3C(CCC(C)C3c3ccccc3Br)C(=O)N2C1c1ccc(C#CCN(C)C)cc1 (centres undefined)	·	·	·	3.5µM*	·	0%[17.5 µM]
Cc1noc(C)c1C(=O)NC(C)c1ccc(Cl)cc1Cl (centres undefined)	·	·	4	1%	·	7%
CCS(=O)(=O)Nc1cccc(C2=NN(S(=O)(=O)c3ccc(C)cc3)C(c3cccs3)C2)c1 (centres undefined)	-6%	-21%	6	5µM*	42	-9%
C=CCNC(=O)c1cccc(NS(=O)(=O)c2ccc(Cl)cc2)c1	·	·	0	-1%	·	6%
NC1=NC2C(N=C(Br)N2[C@@H]2O[C@H]3COP(=O)(O)O[C@@H]3[C@@H]2O)C(=O)N1 (some centres undefined)	·	·	·	9%	·	-7%
Cn1c(=O)[nH]c(=O)c2c1nc(N1CCOCC1)n2CCCSc1ncccn1	-4%	-10%	-4	1%	-114*	3%
CCCCN=C1NC(=O)C(CC(=O)NCCc2ccc(OC)cc2)S1 (centres undefined)	-6%	-18%	4	?	29	-1%
CSc1nc(N(C)NC(=O)c2ccccc2)c2ccccc2n1	1%	-5%	-1	?	?	1%
COc1ccccc1NS(=O)(=O)c1cc(NC(=O)c2ccc(Cl)nc2)ccc1Cl	1%	-25%	-3	25µM*	-7	4%
COC(=O)c1nc2n(n1)C(c1cccc(Cl)c1)C1=C(CCCC1=O)N2 (centres undefined)	-2%	16µM*	-6	18%	9	-4%
O=C(CSc1nnc(-c2ccc(O)cc2)o1)Nc1ccc2c(c1)OCCO2	-3%	-4%	1	0%	?	11%
Cc1cc(=O)[nH]c(SCC(=O)Nc2ccc(S(N)(=O)=O)cc2)n1	·	·	-3	?	·	4%
O=C(N/N=C/c1ccc(N2CCCC2)c([N+](=O)[O-])c1)c1cccnc1	·	·	-4	0.28µM*	·	-6%
CCN(CC)CCN1C(=O)C(O)=C(C(=O)c2cccs2)C1c1ccc(C)o1 (centres undefined)	-8%	-9%	2	22µM*	?	1%
COC(=O)C(Cc1c[nH]c2ccccc12)NC(=O)c1cc(-c2ccc(OC)c(OC)c2)oc1C (centres undefined)	-8%	32µM*	-9	28µM*	38	3%
CCCCN1C(C)=CC(=C2C(=O)c3ccccc3C2=O)C=C1C	·	·	7	14µM*	·	-5%
C=C1CCN(C(CC(C)C)C(=O)NCc2ccc(Cl)cc2)S(=O)(=O)c2ccccc21 (centres undefined)	·	·	·	·	·	1%
SMILES	ALOX12 inhib	HPGD block	GLA inh pH 4.5	ALDH1A1 inh	PNC assembly inh	aGal spleen mod
COc1ccccc1CN1CCNC(=O)C1CC(=O)NCCCn1cccn1 (centres undefined)	·	·	5	25µM*	·	0%
COc1ccc(C(=O)N/N=C/c2ccc(OC)c(CSc3ccccn3)c2)cc1	1%	32µM*	-9	?	-7	2%
COc1ccc(OC)c(Nc2nc(=O)c3cccnc3s2)c1	·	·	9	2µM*	·	1%
CCOc1ccc(N2C(=O)CSC2c2ccncc2)cc1 (centres undefined)	-3%	-10%	-7	-5%	-100*	0%
CCOc1ccc(-n2c(C)cc(/C=C3/C(=N)N4C(=NC3=O)SN=C4S(C)(=O)=O)c2C)cc1	·	·	-10	18µM*	·	-5%
C=NCc1cc2c(OC[C@@H](O)CNC(C)(C)C)cccc2[nH]1	·	·	·	2%	·	6%
CCOc1ccc(-n2c(C)nc3cc(C(=O)NCc4ccco4)ccc32)cc1	-6%	8.9µM*	5	?	65	-1%
O=C(O)/C=C\C(=O)Nc1ccc(N2CCN(c3ccc(Cl)cc3)CC2)cc1	·	·	-1	11µM*	·	-2%
CSCC(=O)Nc1cc(C)on1	·	·	-4	·	·	-1%
O=C(CCS(=O)(=O)c1cccc2nonc12)N1CCCc2ccccc21	-8%	-15%	-8	11µM*	3	8%
Cc1cc(C)nc(NS(=O)(=O)c2ccc(NC(=O)c3ccc4c(c3)OCO4)cc2)n1	-2%	?	9	25µM*	-26	15%
O=Cc1ccc(OC(=O)c2cc(Cl)nc3ccccc23)cc1	-2%	-30%	2	14µM*	-11	5%
Cc1ccc(NC(=O)Cn2nnc(-c3ccccc3NC(=O)c3cccs3)n2)cc1	4%	?	-6	-9%	-88*	12%
CC(=O)Nc1c(I)cc(I)c(C(=O)O)c1I	1%	-1%	-1	8%	·	-1%
CN1CCN(C(=O)c2ccc(CN(c3ccccc3)S(=O)(=O)c3ccccc3)cc2)CC1	·	·	3	11%	·	1%
O=C(C1CCC(CNS(=O)(=O)c2cccc3cccnc23)CC1)N1CCCC1 (centres undefined)	-2%	6.3µM*	0	-8%	?	3%
O=C(c1ccncc1)c1ccc(NS(=O)(=O)c2ccc(Br)s2)cc1	1%	28µM*	-7	18%	0	-3%
